Compound activity: PubChem, National Center for Advancing Translational Sciences (NCATS)
An excerpt weighted towards active compounds, which were near 8.3% of everything screened.
LASV entry inh = Lassa virus entry inhibition; 300,000 tested, 1.2% active; Potency, µM (highest dose often 37.9 µM), inactives show top-dose activity change, negative = inhibition, most hits filed as inhibitors; Lassa virus pseudotype entry inhibition, cell reporter; calls by dose curve; tested in HEK293 cells; also: potency is read from the fitted curve at half-maximal effect; nearly all actives have a fitted effect of over 50% in size
HCV inh = HCV inhibition. Huh7.5.1 HCVcc-Cre infection, luciferase reporter, 44 h. Potency, µM (series often up to 41.8 µM), inactives show at the top dose activity change, negative = inhibition, most hits filed as inhibitors. 340,000 tested, 3.4% active. AID 651820; also: potency is read from the fitted curve at half-maximal effect
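Seed cells (1,000/well) for 4 h; treat with compound and infect with HCVcc-Cre, moi about 0.5. Incubate 44 h, then detect luciferase activity.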
FMDV inh = antivirals against foot and mouth disease virus; FMDV antiviral cell-based qHTS; Potency, µM (series often up to 57.9 µM), inactives show top-dose activity change, negative = inhibition, usual class: inhibitors; 410,000 tested, 1.2% active; AID 1159524; calls by dose curve; tested in HEK293T cells; also: read-out not given here; potency is read from the fitted curve at half-maximal effect; nearly all actives have a fitted effect of over 45% in size
FBPA Giardia inh = inhibitors of Giardia lamblia fructose-1,6-bisphosphate aldolase. 290,000 tested, 0.71% active. Potency, µM (series often up to 59.6 µM), inactives show at the top dose activity, negative = inhibition, most hits filed as inhibitors. A8B2U2. purified Giardia FBPA; also: potency is read from the fitted curve at half-maximal effect; nearly all actives have a fitted effect of over 55% in size
Target sequence (A8B2U2 whole entry, looked up): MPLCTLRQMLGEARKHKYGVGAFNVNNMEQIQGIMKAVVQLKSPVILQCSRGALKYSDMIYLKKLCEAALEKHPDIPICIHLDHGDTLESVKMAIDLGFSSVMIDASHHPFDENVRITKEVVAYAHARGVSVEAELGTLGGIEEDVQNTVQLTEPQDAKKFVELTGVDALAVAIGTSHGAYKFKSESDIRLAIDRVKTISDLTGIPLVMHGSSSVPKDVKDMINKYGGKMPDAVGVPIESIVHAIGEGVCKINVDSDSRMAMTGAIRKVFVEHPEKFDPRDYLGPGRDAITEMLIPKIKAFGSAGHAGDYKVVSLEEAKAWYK
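40 nM FBPA preincubated 10 min at RT with compound (up to 57.5 uM final), then substrate plus GAPDH/TPI/NAD/arsenate coupling and diaphorase/resazurin added. Fluorescence read after 20 min at RT, 525/598 nm.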
MARV entry inh = blocks Marburg virus binding to or entry into cells; Marburg virus pseudotyped entry inhibition, cell reporter; Potency, µM (series often up to 37.8 µM), without a hit: at the top dose activity change, negative = inhibition, most hits filed as inhibitors; 300,000 tested, 1.8% active; AID 540276; calls by dose curve; tested in HEK293 cells; also: potency is read from the fitted curve at half-maximal effect
HCMV antiviral = human cytomegalovirus inhibition; HFF cells, HCMV-luciferase reporter, 72 h; active compounds read low; activity change, negative = inhibition, % at 57.5 µM; 410,000 tested, 4.5% active; AID 1259415; in the data active = activity change below about -60%; inconclusive = no clear call, values can overlap the other calls; inactive = above about -39%
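Cell-based, HFFs, 1000 cells/well, 16 h 37C; cpds in DMSO + HCMV-luc, MOI 1 PFU/cell; 72 h 37C; OneGlo luminescence after 5 min RT; norm. to buffer vs Salinomycin 10uM.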
* = called active by the depositor; ? = inconclusive; / = no result given; [ ] = remark or other dose. Unless noted, calls follow the shape of the dose curve; as a rule, active = well fitted curve in the direction sought with a large enough effect; inconclusive = small, poorly fitted or top-dose-only effect, or another doubt; inactive = no such curve, though single readings can be large; an effect the other way counts as inactive or inconclusive. % is scaled to controls: 0 for no effect and ±100 for the full control effect.

SMILES	LASV entry inh	HCV inh	FMDV inh	FBPA Giardia inh	MARV entry inh	HCMV antiviral
O=S(=O)(c1ccccc1)c1nc(-c2ccco2)oc1Nc1ccccc1	?	-21.9%	31.2%	2.2%	0.0%	-62.1*
Cc1ccc2oc(=O)cc(CN3CCN(C/C=C/c4ccccc4)CC3)c2c1	-8.8%	10µM*	-14.6%	-8.0%	-14.6%[46.1 µM]	19.0
CC1CCN(S(=O)(=O)c2cc(C(=O)NCc3ccc(F)cc3)n(C)c2)CC1	-7.8%[46.1 µM]	/	-13.7%	/	/	8.7
CCCCC(=O)Nc1sc2c(c1-c1nc3ccccc3s1)CCN(C(C)=O)C2	/	?	/	-14.6%	-5.1%	/
CCOC(=O)[C@]12Cc3ccc4ccccc4c3[C@H]1N(Cc1ccccc1)C(=O)c1ccccc12	/	/	22.4µM*	/	/	59.1
CCNS(=O)(=O)c1ccc(NC(=O)c2ccccc2OCC)cc1	12.5%	5.62µM*	/	1.7%	-19.3%	10.9
CC1CCN(C(=O)Cn2cc(SCC(=O)Nc3ccccc3C(F)(F)F)c3ccccc32)CC1	-16.2%[46.1 µM]	/	?	/	/	-64.4*
COC(=O)[C@@H]1CCCN1C(=O)c1cnn(-c2nccc(-c3cc(C)sc3C)n2)c1C1CC1	/	/	29.5%	/	/	/
CCOc1cc(/C=C/c2cc(C(F)(F)F)[nH]c(=O)n2)ccc1O	?	-10.0%	?	1.1%	?	-98.4*
COCCNC(=O)C1CCCN(Cc2cccc(C#N)c2)CC1 (stereo unspecified)	/	/	-17.1%	/	/	-61.0*
COc1nnnc2c1sc1nc(N3CCOCC3)c3c(c12)CC(C)(C)OC3	/	/	/	2.1%	/	/
O=c1[nH]c2ccccc2n1CCCN1CCN(C(c2ccccc2)c2ccccc2)CC1	18.4µM*	3.1%[8.37 µM]	/	-1.9%	12.6µM*	/
C/C(=N/NC(=O)CNC(=O)COc1ccccc1)c1ccco1	-0.7%	5.1%	14.8%	-0.3%	?	-63.4*
C#Cc1ccccc1C[C@]1(C(=O)OC)C=C[C@H](C)[C@@H](c2ccccc2Br)N1C(=O)C(F)(F)F	/	/	/	/	6.5%[14.2 µM]	/
CCOC(=O)[C@]12Cc3cc(OC)ccc3[C@H]1N(Cc1ccccc1)C(=O)c1cc(OC)ccc12	/	/	-14.9%	/	/	6.2
Cc1oc(-c2ccc(Cl)cc2)nc1CN1CCCC(C(=O)N2CCN(C(=O)c3ccco3)CC2)C1 (stereo unspecified)	/	2µM*	14.1µM*	5.8%	-9.8%	-39.3
Cc1ccc(-n2ncc3c(Nc4cccc(C(F)(F)F)c4)ncnc32)cc1C	?	/	-5.4%	/	/	-64.8*
CS(=O)(=O)c1ccc(Nc2cc3c(cn2)cc(-c2ccccc2)n3Cc2ccccc2)cc1	/	/	/	/	/	-27.8
COc1cccc(CCNC(=O)c2cnc3sc(N4CCCC4)nn3c2=O)c1	/	/	?	/	1.4%[46.1 µM]	-10.4
O=C(Nc1ccn(Cc2cccc3ccccc23)n1)c1cccnc1	?	?	?	-2.2%	?	-74.7*
COc1ccccc1N1CCN(CCCNC(=O)c2cnn(-c3ccccc3)c2C2CCN(C(=O)OC(C)(C)C)CC2)CC1	?	/	-8.3%	/	/	?
COC(=O)c1c(C)nc(C)c2c(=O)oc3c(c12)CCCC3	/	/	/	/	13.0%	/
CCOc1ccc(CNC(=O)c2ccccc2NC(=O)c2nsc3ccccc23)cc1	-16.1%[46.1 µM]	/	11.0%	/	/	124.6
Cc1cc(C(C)(C)C)c(O)c(C)c1CC1=NCCN1	-32.8%	-16.0%	-0.7%	-9.1%	15.8µM*	-11.2
CCN(Cc1ccc(OC)cc1)c1ccc(-c2nc(-c3ccncc3)no2)cc1[N+](=O)[O-]	2.3%[46.1 µM]	/	-17.4%	/	2.0%[46.1 µM]	8.9
CCCN1C(=O)c2[nH]nc(-c3ccccc3O)c2C1c1ccc(OCc2ccccc2)c(OCC)c1 (stereo unspecified)	?	/	0.0%	/	?	?
CC(SCc1ccccc1)C(=O)N/N=C/c1cc2c(cc1Br)OCO2 (stereo unspecified)	23.1µM*	-26.2%	-22.6%	-3.8%	?	-39.0
N#CCC(=O)N1CC2(CC(c3cccc(NC(=O)COc4ccc(Cl)cc4)c3)=NO2)C[C@@H]1C(N)=O (stereo partly specified)	/	-1.6%	-5.0%	-1.5%	/	-7.4
O=C(NC1CC1)[C@@H]1C[C@@H](Sc2nc3ccccc3[nH]2)CN1CC1CCCCC1	/	/	-9.8%	/	/	/
CC(C)c1cc2c(c(O)c1O)[C@]1(C(=O)O)CCCC(C)(C)C1CC2 (stereo partly specified)	/	/	0.2%	?	/	/
